Experimental data reported in PubChem BioAssay (EPA / NIEHS).
Records with an inconclusive call do not appear. Calls of active or inactive are those of the source. Rule for the calls, unless noted: active = hit-call score of the fitted dose curve at least 0.9, where 1 is the maximum; inconclusive = response in the unintended direction; inactive = score below 0.9.

Tests used:
[1] = ATG_TGFb_CIS: Attagene CIS-FACTORIAL HepG2 Assay for human Transforming Growth Factor (TGF) (AID 2282967; active = hit-call score of the fitted dose curve at least 0.9, where 1 is the maximum; inactive = score below 0.9); settings: HepG2 Attagene CIS TGFb reporter, mRNA transcription; actives raise or lower the signal
In short: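 HepG2 cells transiently transfected with cis-promoter-driven multiplexed reporter units; 24 h compound exposure. Reporter mRNA measured by RT-PCR, 6-FAM labeling, HpaI digestion and capillary electrophoresis; bidirectional fit versus DMSO baseline.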

[2] = ATG_VDRE_CIS: Attagene CIS-FACTORIAL HepG2 Assay for human Vitamin D Receptor Element (VDRE) (AID 2282968; active = hit-call score of the fitted dose curve at least 0.9, where 1 is the maximum; inactive = score below 0.9); settings: HepG2 VDRE cis-reporter transcription, actives raise or lower the signal
In short: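 Reporter mRNA induction, quantified by capillary electrophoresis of fluorescently labelled RT-PCR products, was read 24 h after dosing HepG2 cells carrying transiently transfected cis-regulated reporter units; gain or loss relative to DMSO.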

[3] = target: Nuclear receptor subfamily 1 group I member 3 (Homo sapiens) (UniProt Q14994); assay: ATG_CAR_TRANS: Attagene TRANS-FACTORIAL HepG2 Assay for human Constitutive Androstane Receptor (CAR) (AID 2282969); settings: HepG2 Attagene TRANS-FACTORIAL CAR reporter;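 note: activators raise reporter mRNA above DMSO so AC50 marks induction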
Sequence of Nuclear receptor subfamily 1 group I member 3 (Homo sapiens) (Q14994 whole entry, looked up, the tested form may be a part): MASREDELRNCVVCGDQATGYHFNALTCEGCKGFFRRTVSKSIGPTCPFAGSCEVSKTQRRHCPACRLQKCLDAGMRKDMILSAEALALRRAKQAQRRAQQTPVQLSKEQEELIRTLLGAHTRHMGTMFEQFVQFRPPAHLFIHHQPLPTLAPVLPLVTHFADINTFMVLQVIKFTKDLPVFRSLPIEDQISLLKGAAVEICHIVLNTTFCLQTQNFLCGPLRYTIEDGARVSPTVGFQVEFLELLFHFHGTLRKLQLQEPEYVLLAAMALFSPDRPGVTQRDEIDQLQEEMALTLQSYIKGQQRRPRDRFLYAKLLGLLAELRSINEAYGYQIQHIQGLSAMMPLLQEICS
In short: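 Readout is reporter mRNA induction, quantified by fluorescent primer extension and capillary electrophoresis after RT-PCR. Cells were HepG2 transiently carrying chimeric NR-Gal4 constructs with GAL4-UAS reporters, treated for 24 h; activity scored upward from DMSO.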

[4] = target: Steroid hormone receptor ERR1 (Homo sapiens) (UniProt P11474); assay: ATG_ERRa_TRANS: Attagene TRANS-FACTORIAL HepG2 Assay for human Estrogen-Related Receptor alpha (ERRa) (AID 2282971); settings: HepG2 Attagene TRANS reporter, ERRa transactivation
Sequence of Steroid hormone receptor ERR1 (Homo sapiens) (P11474 whole entry, looked up, the tested form may be a part): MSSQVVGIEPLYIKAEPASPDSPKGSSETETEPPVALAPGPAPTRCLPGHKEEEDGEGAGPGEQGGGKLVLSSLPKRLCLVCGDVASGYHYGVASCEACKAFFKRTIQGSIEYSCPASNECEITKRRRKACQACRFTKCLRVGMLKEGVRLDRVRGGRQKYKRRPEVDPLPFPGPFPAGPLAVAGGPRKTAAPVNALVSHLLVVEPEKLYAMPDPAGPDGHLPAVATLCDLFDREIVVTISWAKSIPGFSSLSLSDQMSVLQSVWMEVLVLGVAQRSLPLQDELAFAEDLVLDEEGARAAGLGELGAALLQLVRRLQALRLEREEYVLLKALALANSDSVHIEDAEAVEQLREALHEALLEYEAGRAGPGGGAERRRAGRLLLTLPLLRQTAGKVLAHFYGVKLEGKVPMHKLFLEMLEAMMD
In short: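 HepG2 cells were transiently transfected with multiple GAL4-UAS reporter units, then dosed with compound for 24 h. Total RNA was reverse-transcribed, reporter cDNA PCR-amplified and fluorescently labelled, and fragments resolved by capillary electrophoresis; induction was compared with DMSO.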

[5] = target: X-box-binding protein 1 (Homo sapiens) (UniProt P17861); assay: ATG_Xbp1_CIS: Attagene CIS-FACTORIAL HepG2 Assay for human X-box Binding Protein 1 (XBP1) (AID 2282972; active = hit-call score of the fitted dose curve at least 0.9, where 1 is the maximum; inactive = score below 0.9); settings: HepG2 XBP1 cis-element reporter, Attagene multiplex; actives raise or lower the signal
Sequence of X-box-binding protein 1 (Homo sapiens) (P17861 whole entry, looked up): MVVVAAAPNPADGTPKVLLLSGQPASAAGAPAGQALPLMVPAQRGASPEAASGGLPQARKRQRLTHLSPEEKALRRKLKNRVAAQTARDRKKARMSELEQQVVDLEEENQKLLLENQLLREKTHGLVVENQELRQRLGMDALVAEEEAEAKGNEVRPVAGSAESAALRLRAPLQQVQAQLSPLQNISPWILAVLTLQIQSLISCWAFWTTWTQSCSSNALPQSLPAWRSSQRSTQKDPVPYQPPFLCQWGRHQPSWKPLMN
In short: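 HepG2 cells transiently transfected with cis-regulated multiple reporter transcription units; endogenous transcription factor activity measured 24 hours after chemical dosing. Reporter mRNA quantified by RT-PCR, 6-FAM primer extension, HpaI digestion and capillary electrophoresis; bidirectional fitting versus DMSO.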

[6] = ATG_Hpa5_TRANS: Attagene TRANS-FACTORIAL HepG2 Assay for human GAL4-Hpa5 Hepatocyte Transcription Factor Basal Promoter (AID 2282975); settings: HepG2 Attagene GAL4-Hpa5 transcription reporter;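 note: hits are increases in reporter mRNA over DMSO baseline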
In short: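 Basal-promoter GAL4 background control within the HepG2 trans-factorial panel of transiently transfected reporter units. Reporter mRNA is measured 24 h after dosing by RT-PCR and capillary electrophoresis, fitted for gain of signal versus DMSO.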

[7] = target: Estrogen-related receptor gamma (Homo sapiens) (UniProt P62508); assay: ATG_ERRg_TRANS: Attagene TRANS-FACTORIAL HepG2 Assay for human Estrogen-Related Receptor gamma (ERRg) (AID 2282977); settings: HepG2 Attagene TRANS reporter, ERRg transactivation;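 note: hits increase reporter signal over DMSO so potencies reflect activators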
Sequence of Estrogen-related receptor gamma (Homo sapiens) (P62508 whole entry, looked up, the tested form may be a part): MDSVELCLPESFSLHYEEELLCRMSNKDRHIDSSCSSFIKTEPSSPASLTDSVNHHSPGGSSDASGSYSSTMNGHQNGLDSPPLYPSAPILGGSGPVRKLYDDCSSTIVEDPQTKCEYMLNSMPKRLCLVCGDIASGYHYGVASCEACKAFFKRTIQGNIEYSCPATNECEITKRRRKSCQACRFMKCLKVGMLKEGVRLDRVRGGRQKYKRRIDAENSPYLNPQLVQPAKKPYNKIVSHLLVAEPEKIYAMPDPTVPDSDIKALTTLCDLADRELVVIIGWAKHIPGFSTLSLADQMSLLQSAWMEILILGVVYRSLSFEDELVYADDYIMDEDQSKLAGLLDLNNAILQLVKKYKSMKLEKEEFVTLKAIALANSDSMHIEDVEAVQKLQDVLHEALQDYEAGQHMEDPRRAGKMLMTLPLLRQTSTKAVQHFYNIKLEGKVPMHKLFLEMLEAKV
In short: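 HepG2 cells transiently transfected with multiplexed GAL4-UAS reporter units driven by chimeric NR-Gal4 proteins; 24 h exposure. Reporter mRNA quantified by RT-PCR, fluorescent labelling, HpaI digestion and capillary electrophoresis; gain of signal vs DMSO.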

[8] = target: Glucocorticoid receptor (Homo sapiens) (UniProt P04150); assay: ATG_GR_TRANS: Attagene TRANS-FACTORIAL HepG2 Assay for human Glucocorticoid Receptor (GR) (AID 2282978); settings: HepG2 Attagene TRANS GR reporter, mRNA transcription;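 note: activators score as hits since higher reporter transcript over DMSO is fitted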
Sequence of Glucocorticoid receptor (Homo sapiens) (P04150 whole entry, looked up, the tested form may be a part): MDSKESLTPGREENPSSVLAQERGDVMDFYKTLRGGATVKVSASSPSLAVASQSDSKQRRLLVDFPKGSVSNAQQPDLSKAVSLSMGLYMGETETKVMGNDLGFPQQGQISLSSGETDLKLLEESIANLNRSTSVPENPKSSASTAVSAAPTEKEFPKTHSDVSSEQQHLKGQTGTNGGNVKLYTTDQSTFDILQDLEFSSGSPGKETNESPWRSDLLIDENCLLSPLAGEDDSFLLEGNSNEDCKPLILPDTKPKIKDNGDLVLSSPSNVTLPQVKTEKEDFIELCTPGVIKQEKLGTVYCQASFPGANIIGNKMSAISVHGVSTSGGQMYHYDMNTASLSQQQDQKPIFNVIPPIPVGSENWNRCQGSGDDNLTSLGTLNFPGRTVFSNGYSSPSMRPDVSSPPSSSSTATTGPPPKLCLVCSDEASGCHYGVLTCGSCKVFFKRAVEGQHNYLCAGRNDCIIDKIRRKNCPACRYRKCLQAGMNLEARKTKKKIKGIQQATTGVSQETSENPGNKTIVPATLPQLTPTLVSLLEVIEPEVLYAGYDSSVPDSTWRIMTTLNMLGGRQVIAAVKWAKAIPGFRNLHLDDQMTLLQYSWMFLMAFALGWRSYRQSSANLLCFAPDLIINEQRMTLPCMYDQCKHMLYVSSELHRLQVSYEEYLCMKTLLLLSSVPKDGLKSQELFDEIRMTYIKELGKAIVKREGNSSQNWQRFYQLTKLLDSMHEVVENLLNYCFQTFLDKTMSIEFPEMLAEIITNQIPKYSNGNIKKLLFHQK
In short: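 In this trans-factorial format, exogenous NR-GAL4 chimeric proteins in transfected HepG2 cells regulate GAL4-UAS reporter transcription. After 24 h treatment, reporter mRNA induction relative to DMSO is read by RT-PCR and capillary electrophoresis.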

[9] = target: Oxysterols receptor LXR-alpha (Homo sapiens) (UniProt Q13133); assay: ATG_LXRa_TRANS: Attagene TRANS-FACTORIAL HepG2 Assay for human Liver X Receptor alpha (LXRa) (AID 2282980); settings: HepG2 Attagene TRANS reporter, LXRa transactivation
Sequence of Oxysterols receptor LXR-alpha (Homo sapiens) (Q13133 whole entry, looked up): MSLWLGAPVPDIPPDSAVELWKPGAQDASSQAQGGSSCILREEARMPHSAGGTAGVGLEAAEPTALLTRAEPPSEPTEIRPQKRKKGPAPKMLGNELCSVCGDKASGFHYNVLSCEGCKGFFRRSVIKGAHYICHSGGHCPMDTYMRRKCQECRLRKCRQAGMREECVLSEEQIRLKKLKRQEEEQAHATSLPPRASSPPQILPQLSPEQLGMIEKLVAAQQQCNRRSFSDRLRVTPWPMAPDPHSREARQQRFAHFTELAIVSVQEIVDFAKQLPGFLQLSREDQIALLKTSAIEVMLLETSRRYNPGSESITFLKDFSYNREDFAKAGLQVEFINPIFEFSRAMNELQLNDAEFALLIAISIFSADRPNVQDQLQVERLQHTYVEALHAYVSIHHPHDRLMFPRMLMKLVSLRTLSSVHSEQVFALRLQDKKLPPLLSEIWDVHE
In short: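 Transient HepG2 transfectants, 24 h dosing, RT-PCR/CE mRNA reporter quantitation; gain-of-signal vs DMSO.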

[10] = ATG_M_32_TRANS: Attagene TRANS-FACTORIAL HepG2 Assay for M32 Transcription Factor (Internal Marker) (AID 2282984); settings: HepG2 Attagene TRANS M32 internal marker reporter
In short: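 Measures reporter mRNA induction in human HepG2 liver cells after 24 h chemical treatment. Transcripts from transiently transfected GAL4-UAS reporter units are amplified, fluorescently labelled and sized by capillary electrophoresis; gain of signal relative to DMSO.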

[11] = target: Nuclear receptor subfamily 4 group A member 2 (Homo sapiens) (UniProt P43354); assay: ATG_NURR1_TRANS: Attagene TRANS-FACTORIAL HepG2 Assay for human Nuclear Receptor Related Protein 1 (NURR1) (AID 2282985); settings: HepG2 Attagene TRANS reporter, mRNA readout
In short: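 Transient transfection of HepG2, human liver cells, with multiple GAL4-UAS reporter transcription units. Cells dosed 24 h, RNA isolated, reverse-transcribed, PCR-amplified, FAM-labelled, HpaI-digested, sized by capillary electrophoresis. DMSO served as negative control.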

[12] = target: Transcriptional activator Myb (Homo sapiens) (UniProt P10242); assay: ATG_Myb_CIS: Attagene CIS-FACTORIAL HepG2 Assay for human Myeloblastosis (Myb) Proto-Oncogene Transcription Factor (AID 2282986; active = hit-call score of the fitted dose curve at least 0.9, where 1 is the maximum; inactive = score below 0.9); settings: HepG2 Attagene CIS-FACTORIAL Myb reporter transcription; actives raise or lower the signal
Sequence of Transcriptional activator Myb (Homo sapiens) (P10242 whole entry, looked up): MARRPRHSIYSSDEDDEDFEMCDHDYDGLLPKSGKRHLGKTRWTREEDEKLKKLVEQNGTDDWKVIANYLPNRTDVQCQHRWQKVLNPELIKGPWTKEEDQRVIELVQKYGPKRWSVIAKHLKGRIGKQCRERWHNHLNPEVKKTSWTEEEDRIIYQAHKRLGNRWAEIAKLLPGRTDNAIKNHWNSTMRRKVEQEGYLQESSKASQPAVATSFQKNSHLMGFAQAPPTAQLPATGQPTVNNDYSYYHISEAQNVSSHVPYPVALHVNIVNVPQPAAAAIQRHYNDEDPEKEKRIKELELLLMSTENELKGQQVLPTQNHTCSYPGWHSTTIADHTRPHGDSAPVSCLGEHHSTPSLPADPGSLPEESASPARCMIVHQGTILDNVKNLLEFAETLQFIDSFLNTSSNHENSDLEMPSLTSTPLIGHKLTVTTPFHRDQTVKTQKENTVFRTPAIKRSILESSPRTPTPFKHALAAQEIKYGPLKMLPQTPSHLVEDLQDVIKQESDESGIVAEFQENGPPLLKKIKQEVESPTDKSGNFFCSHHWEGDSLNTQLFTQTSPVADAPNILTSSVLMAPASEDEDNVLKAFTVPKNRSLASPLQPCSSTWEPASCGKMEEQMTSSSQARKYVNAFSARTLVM
In short: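 Steps: transfect HepG2 with cis-regulated reporter units; dose with chemical for 24 h; isolate RNA, reverse-transcribe, PCR-amplify and FAM-label reporter sequences; digest with HpaI; resolve by capillary electrophoresis. Activity fitted in both directions relative to DMSO.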

[13] = target: Nuclear respiratory factor 1 (Homo sapiens) (UniProt Q16656); assay: ATG_NRF1_CIS: Attagene CIS-FACTORIAL HepG2 Assay for human Nuclear Respiratory Factor 1 (NRF1) Orphan Gene (AID 2282987; active = hit-call score of the fitted dose curve at least 0.9, where 1 is the maximum; inactive = score below 0.9); settings: HepG2 NRF1 cis-element reporter, Attagene multiplex; actives raise or lower the signal
Sequence of Nuclear respiratory factor 1 (Homo sapiens) (Q16656 whole entry, looked up, the tested form may be a part): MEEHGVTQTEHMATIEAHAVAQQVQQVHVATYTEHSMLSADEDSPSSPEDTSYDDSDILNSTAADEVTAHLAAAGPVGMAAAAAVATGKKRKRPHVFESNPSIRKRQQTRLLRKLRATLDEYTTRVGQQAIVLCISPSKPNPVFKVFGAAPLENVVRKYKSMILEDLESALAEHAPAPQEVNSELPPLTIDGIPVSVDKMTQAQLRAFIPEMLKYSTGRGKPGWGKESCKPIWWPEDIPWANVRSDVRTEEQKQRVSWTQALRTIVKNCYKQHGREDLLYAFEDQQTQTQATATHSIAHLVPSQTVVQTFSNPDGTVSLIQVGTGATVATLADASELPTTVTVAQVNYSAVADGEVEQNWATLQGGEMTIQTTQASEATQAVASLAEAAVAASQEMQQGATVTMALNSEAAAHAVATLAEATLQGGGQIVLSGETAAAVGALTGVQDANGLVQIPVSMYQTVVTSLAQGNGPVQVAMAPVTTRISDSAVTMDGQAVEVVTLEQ
In short: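 Fluorescence intensity of labelled reporter cDNA fragments, resolved by capillary electrophoresis, served as readout for NRF1 cis-element activity. Transiently transfected HepG2 cells were dosed for 24 hours; activity in either direction was fitted against DMSO negative control.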

[14] = ATG_M_19_TRANS: Attagene TRANS-FACTORIAL HepG2 Assay for M19 Transcription Factor (Internal Marker) (AID 2282974); settings: HepG2 Attagene TRANS-FACTORIAL M19 internal marker reporter
In short: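 Cells: human HepG2, transiently transfected with multiplexed reporter transcription units. Exposure: 24 h. Detection: RT-PCR of reporter mRNA with capillary electrophoresis. Analysis: gain-of-signal vs DMSO.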

[15] = target: Oxysterols receptor LXR-beta (Homo sapiens) (UniProt P55055); assay: ATG_LXRb_TRANS: Attagene TRANS-FACTORIAL HepG2 Assay for human Liver X Receptor beta (LXRb) (AID 2282981); settings: HepG2 Attagene TRANS GAL4-LXRb reporter, mRNA
Sequence of Oxysterols receptor LXR-beta (Homo sapiens) (P55055 whole entry, looked up, the tested form may be a part): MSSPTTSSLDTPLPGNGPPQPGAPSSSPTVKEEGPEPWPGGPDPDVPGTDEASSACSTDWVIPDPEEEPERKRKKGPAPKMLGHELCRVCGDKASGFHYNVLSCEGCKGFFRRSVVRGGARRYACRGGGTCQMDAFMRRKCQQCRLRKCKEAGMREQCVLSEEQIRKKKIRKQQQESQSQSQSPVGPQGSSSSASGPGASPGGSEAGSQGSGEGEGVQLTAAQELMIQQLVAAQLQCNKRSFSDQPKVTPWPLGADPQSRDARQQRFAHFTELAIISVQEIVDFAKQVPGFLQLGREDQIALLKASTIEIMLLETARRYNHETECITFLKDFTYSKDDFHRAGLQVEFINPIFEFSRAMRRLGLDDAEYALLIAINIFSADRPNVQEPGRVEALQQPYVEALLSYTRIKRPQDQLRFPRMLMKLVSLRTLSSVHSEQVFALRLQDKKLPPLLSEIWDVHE
In short: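 Transient transfection HepG2 (multiplexed RTUs, GAL4-UAS); NR-Gal4 chimera; 24 h exposure; RNA → RT-PCR → 6-FAM primer extension → HpaI → CE; increase vs DMSO.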

[16] = target: Hepatocyte nuclear factor 4-alpha (Homo sapiens) (UniProt P41235); assay: ATG_HNF4a_TRANS: Attagene TRANS-FACTORIAL HepG2 Assay for human Hepatocyte Nuclear Factor 4 alpha (HNF4a) (AID 2282982); settings: HepG2 HNF4a transactivation reporter, mRNA readout
Sequence of Hepatocyte nuclear factor 4-alpha (Homo sapiens) (P41235 whole entry, looked up, the tested form may be a part): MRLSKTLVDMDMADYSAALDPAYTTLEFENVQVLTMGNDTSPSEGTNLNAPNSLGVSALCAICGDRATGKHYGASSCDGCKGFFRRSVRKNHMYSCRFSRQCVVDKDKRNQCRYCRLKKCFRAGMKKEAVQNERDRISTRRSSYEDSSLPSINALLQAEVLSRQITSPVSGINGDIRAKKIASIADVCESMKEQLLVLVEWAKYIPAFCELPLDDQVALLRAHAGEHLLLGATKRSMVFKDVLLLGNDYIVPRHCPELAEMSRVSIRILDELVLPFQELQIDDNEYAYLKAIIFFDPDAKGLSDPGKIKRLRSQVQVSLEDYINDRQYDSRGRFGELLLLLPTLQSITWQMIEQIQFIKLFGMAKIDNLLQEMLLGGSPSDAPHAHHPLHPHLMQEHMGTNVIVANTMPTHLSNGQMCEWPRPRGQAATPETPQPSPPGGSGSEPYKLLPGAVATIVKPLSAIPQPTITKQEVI
In short: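 Readout is fluorescent reporter-transcript fragments resolved by capillary electrophoresis after RT-PCR from HepG2 cells dosed for 24 h. Cells carried transfected GAL4-UAS reporter constructs measuring exogenous NR-GAL4 chimera activity; DMSO served as baseline.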

[17] = target: Androgen receptor (Homo sapiens) (UniProt P10275); assay: ATG_AR_TRANS: Attagene TRANS-FACTORIAL HepG2 Assay for human Androgen Receptor (AR) (AID 2282973); settings: HepG2 Attagene TRANS-FACTORIAL AR reporter transcription
In short: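 Transfected HepG2, 24 h treatment, chimeric NR-Gal4 driving GAL4-UAS reporters. mRNA induction by RT-PCR/capillary electrophoresis fluorescence; DMSO as negative control and baseline.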

[18] = ATG_GAL4_TRANS: Attagene TRANS-FACTORIAL HepG2 Assay for GAL4 (Internal Marker) (AID 2282976); settings: HepG2 Attagene TRANS GAL4 internal marker reporter
In short: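 Fluorescence from capillary electrophoresis of labelled RT-PCR products quantifies reporter mRNA induction after 24 h dosing of HepG2 cells carrying transfected GAL4-UAS reporter transcription units. Vehicle DMSO serves as baseline.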

[19] = target: Bile acid receptor (Homo sapiens) (UniProt Q96RI1); assay: ATG_FXR_TRANS: Attagene TRANS-FACTORIAL HepG2 Assay for Farnesoid X Receptor (FXR) (AID 2282979); settings: HepG2 Attagene TRANS FXR-GAL4 reporter transcription;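 note: hits raise reporter mRNA above DMSO so AC50 marks FXR activation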
In short: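 Chimeric FXR-GAL4 activity in transiently transfected human HepG2 liver cells is scored as induction of reporter mRNA after 24 h of dosing. Detection uses RT-PCR with fluorescent labelling and capillary electrophoresis, with DMSO serving as baseline.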

Measured: AC50

CCCCN(CC)c1c([N+](=O)[O-])cc(C(F)(F)F)cc1[N+](=O)[O-]
active: [2] 13.3 µM
not listed: [14] | [15] | [16] | [17] | [18] | [19]
inactive: all other assays above

O=C(O)c1cc(Oc2ccc(C(F)(F)F)cc2Cl)ccc1[N+](=O)[O-]
not listed: [2] | [3] | [7] | [9] | [11] | [17] | [18] | [19]
inactive: all other assays above

CCOP(=O)(NC(C)C)Oc1ccc(SC)c(C)c1 (stereo unspecified)
active: [2] 8.8 µM
not listed: [4] | [7] | [11] | [16]
inactive: all other assays above

Nc1c(Cl)cc([N+](=O)[O-])cc1Cl
active: [1] 70.8 µM | [5] 50 µM
not listed: [8] | [11] | [17] | [18]
inactive: all other assays above

CCOC(=O)CC(SP(=O)(OC)OC)C(=O)OCC (stereo unspecified)
inactive: [1] | [3] | [5] | [14] | [6] | [8] | [9] | [15] | [12] | [13]

CN(C)C(=O)Nc1cccc(C(F)(F)F)c1
inactive: [1] | [2] | [5] | [14] | [15] | [10] | [12] | [13]

CC[C@H](C)[C@H]1O[C@]2(C=C[C@@H]1C)C[C@@H]1C[C@@H](C/C=C(\C)[C@@H](O[C@H]3C[C@H](OC)[C@@H](O[C@H]4C[C@H](OC)[C@@H](NC)[C@H](C)O4)[C@H](C)O3)[C@@H](C)/C=C/C=C3\CO[C@@H]4[C@H](O)C(C)=C[C@@H](C(=O)O1)[C@]34O)O2
not listed: [4] | [7] | [8] | [11] | [17] | [18] | [19]
inactive: all other assays above

CCc1cccc(CC)c1N(COC)C(=O)CCl
active: [2] 7.75 µM
inactive: [1] | [5] | [17] | [14] | [8] | [9] | [15] | [16] | [12] | [13]

CC(Oc1cccc(Cl)c1)C(=O)O (stereo unspecified)
not listed: [3] | [4] | [7] | [9] | [16] | [17] | [18] | [19]
inactive: all other assays above
